TrxR1 inh: qHTS Assay for Inhibitors of Mammalian Selenoprotein Thioredoxin Reductase 1 (TrxR1): qHTS. Thioredoxin reductase 1, cytoplasmic (Rattus norvegicus), O89049. recombinant rTrxR1, NADPH fluorescence consumption, selenite substrate. Potency, µM (titrated, usually from 114 µM), without a hit: at the top dose activity change, negative = inhibition, usual class: inhibitors. 390,000 tested, 1% active. AID 588453, 2011; note: potency is the fitted concentration of half-maximal effect; % is set by controls: 0 for no effect and ±100 for the full control effect; nearly all actives have a fitted effect of over 65% in size
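Rat TrxR1 (90 nM in the dispensed reagent) was pre-reduced with 400 uM NADPH for 5 min at room temperature, then incubated with compound for 15 min. After 400 uM selenite was added, NADPH fluorescence (Ex 340/Em 450 nm) was followed for 8 min.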
miR-21 act: qHTS Assay for Modulators of miRNAs and/orActivators of miR-21. 340,000 tested, under 10 active. Potency, µM (top dose mostly 38.3 µM), without a hit: at the top dose activity change, positive = activation, most hits filed as activators. HeLa miR-21 FLuc reporter, luciferase, 48 h;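 note: % of control where 0% means no effect; miR-21 action dims this reporter so a rising signal means less miR-21 action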
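Compounds were titrated across several concentrations (up to approximately 40 uM) and incubated 48 hours with HeLa miR-21-FLuc reporter cells (miR-21 target sequence downstream of FLuc, endogenous miR-21). Readout was firefly luciferase luminescence after lytic detection reagent.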
TrxR1 substrate: qHTS Assay for Substrates of Mammalian Selenoprotein Thioredoxin Reductase 1 (TrxR1): qHTS. 390,000 tested, 0.01% active. Potency, µM (doses to about 114 µM), for the others: top-dose activity change, negative = substrate turnover. Thioredoxin reductase 1, cytoplasmic (Rattus norvegicus), O89049. purified TrxR1 substrate turnover, NADPH consumption readout; note: potency is the fitted concentration of half-maximal effect; % is set by controls: 0 for no effect and ±100 for the full control effect; nearly all actives have a fitted effect of over 50% in size
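Rat TrxR1, dispensed at 90 nM, was prereduced with 400 uM NADPH (final) for 5 min at ~22 deg C, then incubated with compound 15 min before 400 uM selenite. A first-read NADPH fluorescence drop versus no-compound background flagged substrates.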
Apoferritin bind: qHTS Assay for Identification of Novel General Anesthetics | Potency, µM (highest dose often 77.5 µM), without a hit: at the top dose activity change, negative = displacement, most hits filed as inhibitors | Ferritin light chain (Equus caballus), P02791 | apoferritin/1-aminoanthracene competitive binding, fluorescence | AID 485281, 2010 | 350,000 tested, 0.074% active; note: potency is the fitted concentration of half-maximal effect; % is set by controls: 0 for no effect and ±100 for the full control effect; nearly all actives have a fitted effect of over 20% in size
Target sequence (P02791 2-175 limits assumed): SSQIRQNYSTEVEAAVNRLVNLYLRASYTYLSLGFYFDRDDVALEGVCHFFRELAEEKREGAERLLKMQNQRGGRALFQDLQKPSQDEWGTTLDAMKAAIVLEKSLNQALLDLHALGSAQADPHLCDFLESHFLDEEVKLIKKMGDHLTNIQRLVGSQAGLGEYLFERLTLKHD
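Steps: apoferritin (10 uM) was premixed with half-saturated 1-AMA in PBS, compounds were pin-transferred, plates stood 10 min at room temperature, fluorescence was read at 380/535 nm, and curves were fitted with a Hill equation.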
ClpP mod: qHTS Assay for Activators of ClpP | 340,000 tested, 1.9% active | ATP-dependent Clp protease proteolytic subunit (Bacillus subtilis (strain 168)), P80244 | Potency, µM (series often up to 57.5 µM), inactives show at the top dose activity change, negative = active | purified B. subtilis ClpP, FRET peptide cleavage, 20 min; active = well fitted falling curve with a large enough effect; inconclusive = small, poorly fitted or top-dose-only effect; inactive = no such curve, though single readings can be large or run the other way; note: potency is the fitted concentration of half-maximal effect; the source files actives as falling curves though it sought activators and does not explain the sign; nearly all actives have a fitted effect of over 65% in size
Target sequence (P80244 whole entry, looked up): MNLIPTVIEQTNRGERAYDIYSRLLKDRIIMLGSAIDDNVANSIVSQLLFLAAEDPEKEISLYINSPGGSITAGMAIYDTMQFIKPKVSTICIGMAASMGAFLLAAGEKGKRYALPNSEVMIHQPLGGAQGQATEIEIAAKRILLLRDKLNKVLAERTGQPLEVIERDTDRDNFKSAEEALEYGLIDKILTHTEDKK
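Buffer: 100 mM Tris/HCl pH8, 100 mM KCl, 0.05% low protease BSA, 2.5% glycerol, 0.01% Tween-20. ClpP 10 microg/mL final; 20 min RT; delta FRET normalized to ADEP and DMSO controls.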
Starred values were filed as active, the others as inactive; ? = inconclusive; . = no result shown; [ ] = remark or other dose. Rows were chosen to be rich in hits. Some 2.5% of all compounds tested hit in one or more screens of this group. Unless noted, calls come from the whole dose curve; as a rule, active = well fitted curve in the direction sought with a large enough effect; inconclusive = small, poorly fitted or top-dose-only effect, or another doubt; inactive = no such curve, though single readings can be large; an effect the other way counts as inactive or inconclusive.

SMILES	TrxR1 inh	miR-21 act	TrxR1 substrate	Apoferritin bind	ClpP mod
COc1ccc(CN2CN(S(=O)(=O)c3cccs3)c3nc4ccccc4nc32)cc1	-6%	-52%	-3%	1%	.
N#CC(C#N)=Cc1cn(-c2ncc(C(F)(F)F)cc2Cl)c2ccccc12	16µM*	12%	-15%[57.1 µM]	-3%	16µM*
CC(C)(C)c1ccc(-n2nc(C(N)=O)c(O)cc2=O)cc1	21%[57.1 µM]	-1%	2%	0%	.
O=C(c1cccc(S(=O)(=O)N2CCOCC2)c1)N1CCCC(C(F)(F)F)C1 (configuration not stated)	-2%	.	-5%	.	0%
CCOC(=O)C1=C(Cc2ccc(F)cc2)C(=O)c2ccccc2C1=O	6.3µM*	?	-22%	?	1%
O=c1c2oc3ccccc3c2n(Cc2ccccc2F)c(=O)n1Cc1ccc2c(c1)OCO2	14%	0%	3%	-16%	25µM*
CCCc1cc(=O)[nH]c(SCC(=O)c2cc(C)n(C3CC3)c2C)n1	22%[57.1 µM]	-9%	-8%	?	18µM*
Cc1ccc(S(=O)(=O)N/N=C2/CC(=O)CC(C)(C)C2)cc1[N+](=O)[O-]	40µM*	-1%	-3%	-12%	.
Cc1cc(C)c2c(=O)c3c(oc2c1)C(=O)N(CCCOC(C)C)C3c1ccccc1F (configuration not stated)	?	-2%	-2%	-3%	1%
CC[C@H](C)[C@H](NC(=O)[C@H](Cc1cnc[nH]1)NC(=O)[C@@H](NC(=O)[C@H](CCCNC(=N)N)NC(=O)[C@H](CCCCN)NC(=O)[C@H](CCCNC(=N)N)NC(=O)[C@H](CCCCN)NC(=O)[C@@H](N)CC(N)=O)[C@@H](C)CC)C(=O)NCC(=O)N1CCC[C@H]1C(=O)NCC(=O)N[C@@H](CCCNC(=N)N)C(=O)N[C@@H](C)C(=O)N[C@@H](Cc1ccccc1)C(=O)N[C@@H](Cc1ccc(O)cc1)C(=O)N[C@H](C(=O)N[C@H](C(=O)N[C@@H](CCCCN)C(=O)N[C@@H](CC(N)=O)C(=O)N[C@H](C(=O)N[C@H](C(=O)NCC(=O)N[C@H](C(=O)N[C@H](C(=O)N[C@@H](CS)C(=O)O)[C@@H](C)CC)[C@@H](C)O)[C@@H](C)CC)[C@@H](C)CC)[C@@H](C)O)[C@@H](C)O	.	.	.	3%	.
COc1cc(C(=O)NCc2ccc3c(c2)CCN3C(=O)c2ccncc2)cc(OC)c1OC	-3%[57.1 µM]	11%	-9%[57.1 µM]	-12%	-3%
N#Cc1c(NC(=S)NC(=O)c2ccccc2)sc2c1CCN(CCc1ccccc1)C2	.	-21%	.	-14%	.
Cc1ccc(S(=O)(=O)N2CCCC2C(=O)OCc2ccco2)cc1 (configuration not stated)	7.9µM*	-2%	10%	3%	0%
Cc1cc(O)c(CN(C)C)c2c1C(=O)/C(=C/c1ccco1)O2	56µM*	6%	-12%	149%	0%
COc1cc(OC)cc(C(=O)N(Cc2ccco2)Cc2cccs2)c1	12%	.	2%	.	0%
COc1ccccc1N1CCN(c2nc(C)nc3c2oc2ccccc23)CC1	56%	22%	35%	1%	32µM*
COc1ccc(C(=O)NCc2c(C)oc(C)c2C(=O)O)cc1	5%[57.1 µM]	-2%	6%[57.1 µM]	-7%	16µM*
COc1ccc(NC(=O)CN2C(=O)C3(SCC(=O)N3c3cccc(OC)c3)c3ccccc32)cc1 (configuration not stated)	19%	5%	2%	-11%	1%
COC(=O)CN1C(=S)N(c2ccc(Cl)cc2)C(=O)C1CC(=O)Nc1ccccc1 (configuration not stated)	-7%	-2%	-7%	-18%	13µM*
COc1ccc(NC(=O)/C(Cl)=C(/Cl)S(=O)(=O)Cc2ccc(C)cc2)cn1	2.2µM*	?	11%[57.1 µM]	?	6%
CN(C)c1ccc(/C=C/c2c(F)cnc3ccccc23)cc1	3%	.	-1%	.	2%
Cc1c(C#N)c2ncn(Cc3ccccc3)c(=O)c2n1-c1ccccc1	4%[57.1 µM]	-21%	7%[57.1 µM]	-20%	-2%
O=C(Nc1cnn(Cc2ccccc2)c1)NC12CC3CC(CC(C3)C1)C2	-15%	-3%	-4%[57.1 µM]	16µM*	1%
COC(=O)c1ccccc1NC(=O)Cn1cc(S(=O)(=O)Cc2ccccc2F)c2ccccc21	8%	-4%	-4%	3%	38%
CCCCC1C(=O)N(c2ccccc2)N(c2ccc(O)cc2)C1=O (configuration not stated)	7.9µM*	.	6%	0%	-2%
COc1ccc(S(=O)(=O)N(Cc2nc(-c3cccc(C)c3)no2)C2CCCCC2)cc1	60%	-1%	67%	90%	-1%

Screening data (PubChem)
